Measured values from the supplement of paper PMC10646978.
± gives the standard deviation.

Legend:
Settings in all cases: modulator concentration 10 µM
[1] = tested on: RAW-Dual (murine macrophage reporter line); experiment: NF-kB reporter (SEAP) activity fold change vs agonist alone; higher = enhanced NF-kB activity
Method in brief: (§1)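 Compound reached 10 μM final in each well by pin transfer, onto RAW-Dual murine macrophage reporter cells seeded at 50 000 per well in 384-well plates. After 1 hour at 37 °C, the cells were stimulated overnight with a PRR agonist. SEAP in the supernatant was read with QUANTI-Blue at 620 nm absorbance for NF-κB, and Lucia luciferase was read with QUANTI-Luc luminescence for IRF. Each signal was turned into fold change against the mean agonist-only control on the same plate, and two replicate plates were averaged with propagated errors.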

[2] = tested on: RAW-Dual (murine macrophage reporter line); experiment: IRF reporter (Lucia luciferase) activity fold change vs agonist alone; higher = enhanced IRF activity
Method in brief: as §1

[3] = tested on: RAW-Dual (murine macrophage reporter line); experiment: viability score (confluency relative to resting cells, overnight) (fraction); higher = more viable, active = viable (0.7 or more)
Method in brief: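 Two confluency masks, generated with IncuCyte software over all imaged wells, were applied to IncuCyte images of RAW-Dual macrophages. The cells, in 384-well plates, had been exposed overnight to 10 μM final compound. The viability score is confluency as a fraction of resting cells, and a compound met the cutoff only with both masks above 70% of resting cells.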

[4] = agonist: CpG ODN 1826 0.5 ug/mL

Row | SMILES | NF-kB reporter [1, 4] | NF-kB reporter ([1]; agonist: LPS 0.1 ug/mL) | NF-kB reporter ([1]; agonist: MPLA […]) | IRF reporter ([2]; agonist: 3'3'-cGAMP 10 ug/mL) | IRF reporter ([2]; agonist: LPS 0.1 ug/mL) | IRF reporter ([2]; agonist: MPLA […]) | viability score [3]
1 | COc1ccc(NC(=O)c2cn(-c3cc(N4CCCCC4)ncn3)cn2)cc1F | 1.31 ± 0.074 | 1.13 ± 0.086 | 1.22 ± 0.035 | 1.52 ± 0.45 | 1.01 ± 0.1 | 1.23 ± 0.3 | 0.97 (active)
2 | Br.O=S(=O)(c1ccc(-c2csc(Nc3ccc(Br)cc3)n2)cc1)N1CCOCC1 | 0.967 ± 0.084 | 1.08 ± 0.091 | 1.1 ± 0.046 | 0.951 ± 0.17 | 1.14 ± 0.049 | 0.903 ± 0.059 | 0.999 (active)
3 | COc1ccc(CNCc2cccc(C(F)(F)F)c2)cc1 | 0.749 ± 0.083 | 1.04 ± 0.087 | 1.02 ± 0.045 | 1.12 ± 0.14 | 0.966 ± 0.071 | 1.37 ± 0.21 | 0.27 (inactive)
4 | N[C@H](Cc1ccccc1)C(=O)O | 0.958 ± 0.074 | 1.05 ± 0.052 | 0.958 ± 0.025 | 0.895 ± 0.076 | 0.988 ± 0.049 | 1.11 ± 0.14 | 1 (active)
5 | Cc1cc(NC(=O)CC(C)C)ccc1N1CCCCC1=O | 1.03 ± 0.097 | 1.03 ± 0.085 | 0.936 ± 0.11 | 1 ± 0.065 | 1.23 ± 0.11 | 1.14 ± 0.32 | 1.01 (active)
6 | COC(=O)c1cccc(-c2ccc(C=NN3C(=O)C4C5C=CC(CC5)C4C3=O)o2)c1 (stereo not given) | 1.04 ± 0.1 | 1.14 ± 0.082 | 0.815 ± 0.055 | 0.867 ± 0.025 | 1.55 ± 0.22 | 1.36 ± 0.14 | 1 (active)
7 | Cc1cc(C)c(-c2csc(NC(=O)C=Cc3cccs3)n2)c(C)c1 | 0.618 ± 0.048 | 0.873 ± 0.091 | 1.44 ± 0.066 | 1.02 ± 0.071 | 1.12 ± 0.097 | 1.89 ± 0.17 | 0.8 (active)
8 | COc1cc(C=NNC(=O)c2ccc(OC)c(OC)c2)ccc1O | 0.788 ± 0.32 | 0.838 ± 0.098 | 0.831 ± 0.066 | 0.83 ± 0.022 | 0.938 ± 0.15 | 1.15 ± 0.15 | 0.996 (active)
9 | CC(=O)c1ccc2c3c([nH]c2c1)CCCC3 | 0.792 ± 0.072 | 0.823 ± 0.072 | 1.01 ± 0.092 | 0.936 ± 0.05 | 1.34 ± 0.077 | 1.53 ± 0.15 | 1.01 (active)
10 | O=C(O)C=Cc1ccc(S(=O)(=O)NCc2cccnc2)cc1 | 0.751 ± 0.077 | 0.82 ± 0.049 | 1.02 ± 0.091 | 1.02 ± 0.062 | 1.46 ± 0.098 | 1.72 ± 0.19 | 1.01 (active)
11 | CCS(=O)(=O)N1CCC(Oc2cc(C)nc(C)n2)CC1 | 1.23 ± 0.07 | 0.996 ± 0.086 | 0.963 ± 0.046 | 0.982 ± 0.05 | 1.05 ± 0.049 | 0.916 ± 0.093 | 0.997 (active)
12 | CC12CC3CC(C)(C1)CC(CNC(=O)c1ccc([N+](=O)[O-])cc1)(C3)C2 | 1.1 ± 0.1 | 0.895 ± 0.065 | 0.957 ± 0.09 | 0.999 ± 0.032 | 1.38 ± 0.22 | 1.48 ± 0.37 | 1 (active)
13 | O=C(NCC1CCCO1)c1[nH]nnc1-c1ccc(F)cc1 (stereo not given) | 1.15 ± 0.16 | 0.996 ± 0.075 | 1.01 ± 0.05 | 0.999 ± 0.038 | 1.03 ± 0.048 | 1.1 ± 0.12 | 1 (active)
14 | CC(C)C(C(=O)Nc1ccccc1C(N)=O)N1C(=O)c2ccccc2C1=O (stereo not given) | 0.93 ± 0.085 | 1.1 ± 0.071 | 0.932 ± 0.058 | 1.02 ± 0.043 | 1.34 ± 0.16 | 1.16 ± 0.075 | 1.01 (active)
15 | CCOc1ccc(S(=O)(=O)NCCn2nc(C3CC3)ccc2=O)cc1C | 1.01 ± 0.063 | 1.07 ± 0.12 | 1.04 ± 0.045 | 1.02 ± 0.051 | 0.993 ± 0.079 | 0.875 ± 0.15 | 0.982 (active)
16 | Cl.Nc1c(Br)cc(Br)cc1CNC1CCC(O)CC1 (stereo not given) | 0.911 ± 0.074 | 0.95 ± 0.1 | 1.04 ± 0.03 | 0.908 ± 0.065 | 0.94 ± 0.096 | 0.999 ± 0.079 | 0.998 (active)
17 | COc1ccc(C(=O)OCCCN2C(=O)c3ccccc3C2=O)cc1 | 0.926 ± 0.15 | 0.986 ± 0.093 | 0.916 ± 0.071 | 0.967 ± 0.036 | 1.26 ± 0.13 | 1.41 ± 0.2 | 1 (active)
18 | Cc1ccc(OCCOc2ncnc3ccccc23)c(Cl)c1 | 1.02 ± 0.11 | 1.02 ± 0.078 | 1.23 ± 0.049 | 0.916 ± 0.094 | 1 ± 0.12 | 0.875 ± 0.18 | 1 (active)

Row | SMILES | NF-kB reporter [1, 4] | NF-kB reporter ([1]; agonist: LPS 0.1 ug/mL) | NF-kB reporter ([1]; agonist: MPLA […]) | IRF reporter ([2]; agonist: 3'3'-cGAMP 10 ug/mL) | IRF reporter ([2]; agonist: LPS 0.1 ug/mL) | IRF reporter ([2]; agonist: MPLA […]) | viability score [3]
19 | CCCOc1cccc(C(=O)Nc2scc(-c3ccccc3Cl)c2C(=O)OC)c1 | 0.817 ± 0.1 | 0.827 ± 0.039 | 1.05 ± 0.092 | 1.03 ± 0.059 | 1.54 ± 0.09 | 1.69 ± 0.2 | 1 (active)
20 | COc1ccc(C2=CC(=Cc3cccc(OC)c3OC)C(=O)O2)c(OC)c1 | 1.21 ± 0.3 | 1.06 ± 0.1 | 1.07 ± 0.086 | 1.04 ± 0.028 | 1.27 ± 0.18 | 1.16 ± 0.14 | 1 (active)
21 | CS(=O)(=O)Nc1cccc(F)c1 | 1.12 ± 0.088 | 1.08 ± 0.074 | 1.03 ± 0.061 | 1 ± 0.17 | 1.07 ± 0.14 | 1.07 ± 0.22 | 1 (active)
22 | Oc1ccc(CN2CCOCC2)cc1 | 1.05 ± 0.17 | 1.08 ± 0.094 | 0.971 ± 0.09 | 0.939 ± 0.06 | 1.24 ± 0.14 | 1.25 ± 0.13 | 0.995 (active)
23 | Cc1cc(C(O)CCNC(=O)COc2cccc3c2OC(C)(C)C3)c(C)o1 (stereo not given) | 1.04 ± 0.099 | 1.01 ± 0.15 | 1.01 ± 0.055 | 0.883 ± 0.038 | 0.992 ± 0.051 | 0.94 ± 0.13 | 1 (active)
24 | COCCN1CCC(NC(=O)c2cccc3ccccc23)CC1 | 1.16 ± 0.099 | 1.06 ± 0.096 | 0.958 ± 0.039 | 0.992 ± 0.083 | 1.02 ± 0.072 | 1.04 ± 0.12 | 0.998 (active)
25 | COc1ccc(OC)c(S(=O)(=O)N2CCC(Oc3nc4c(C)cccc4s3)CC2)c1 | 0.687 ± 0.039 | 0.889 ± 0.092 | 1.02 ± 0.072 | 0.741 ± 0.042 | 1.15 ± 0.26 | 1.41 ± 0.57 | 0.908 (active)
26 | CS(=O)(=O)c1cccc(C[C@H](NC(=O)c2c(Cl)cc3c(c2Cl)CCN(C(=O)c2ccc4ccoc4c2)C3)C(=O)O)c1 | 1.12 ± 0.17 | 1.22 ± 0.23 | 1.97 ± 1.1 | 1.07 ± 0.084 | 1.37 ± 0.41 | 1.31 ± 0.1 | 0.983 (active)
27 | Clc1cccc(Nc2nc(-c3ccccn3)cs2)c1 | 0.881 ± 0.15 | 0.379 ± 0.2 | 0.597 ± 0.18 | 0.537 ± 0.092 | 0.658 ± 0.2 | 0.658 ± 0.23 | 0.246 (inactive)
28 | CC(C)(C)c1cc(C=NO)c(C(C)(C)C)s1 | 0.48 ± 0.028 | 1.03 ± 0.063 | 0.985 ± 0.061 | 0.6 ± 0.02 | 1.13 ± 0.074 | 0.746 ± 0.22 | 0.0422 (inactive)
29 | CCc1c(C)[nH]c2c1C(=O)C(CN1CCOCC1)CC2.Cl (stereo not given) | 0.108 ± 0.0046 | 0.221 ± 0.024 | 0.714 ± 0.042 | 0.752 ± 0.039 | 1.5 ± 0.24 | 1.4 ± 0.43 | 0.855 (active)
30 | Cc1ccc(N2C(=O)C(=CC3CC=CCC3)SC2=S)cc1 (stereo not given) | 0.652 ± 0.054 | 0.835 ± 0.039 | 0.817 ± 0.076 | 0.397 ± 0.022 | 1.04 ± 0.075 | 0.963 ± 0.1 | 0.973 (active)
31 | CCOC(=O)C1=C(CC)NC2=C(C(=O)CCC2)C1c1ccccc1I (stereo not given) | 0.996 ± 0.11 | 1.02 ± 0.13 | 0.982 ± 0.1 | 0.921 ± 0.032 | 1.27 ± 0.16 | 1.05 ± 0.19 | 0.975 (active)
32 | Cc1c(Cl)cccc1S(=O)(=O)NCc1ccnc(N2CCCC2=O)c1 | 1.01 ± 0.055 | 1.03 ± 0.094 | 0.92 ± 0.043 | 0.993 ± 0.057 | 1.07 ± 0.079 | 1.03 ± 0.093 | 0.957 (active)
33 | CCc1c2c(nc3ccc(OC(=O)N4CCC(N5CCCCC5)CC4)cc13)-c1cc3c(c(=O)n1C2)COC(=O)[C@]3(O)CC.Cl.O.O.O | 1.06 ± 0.25 | 1.41 ± 0.23 | 1.54 ± 0.55 | 0.866 ± 0.042 | 1.35 ± 0.35 | 1.2 ± 0.16 | 0.975 (active)
34 | CCCCOc1ccc(OCCCN2CCOCC2)cc1.Cl | 1.2 ± 0.09 | 1.27 ± 0.16 | 1.25 ± 0.1 | 0.643 ± 0.054 | 0.852 ± 0.051 | 0.836 ± 0.071 | 0.981 (active)
35 | COc1ccc(-n2c(C)c([N+](=O)[O-])c3ccc(O)cc32)cc1 | 0.835 ± 0.15 | 1.26 ± 0.1 | 1.34 ± 0.17 | 0.393 ± 0.021 | 0.594 ± 0.089 | 0.601 ± 0.063 | 0.999 (active)
